Assay outcomes from PubChem.
SARS PLpro yeast: inhibitors of SARS-CoV papain-like protease in yeast; 330,000 tested, 0.19% active; Potency, µM (top dose mostly 32.9 µM), for the others: at the top dose activity, positive = growth rescue, hits mostly activators; AID 485353; S. cerevisiae expressing SARS-CoV PLpro, growth rescue; calls by dose curve; note: 0% is about no effect; nearly all actives have a fitted effect of over 55% in size
NS1 inh: inhibitors of influenza NS1 protein function; Potency, µM (series often up to 46.1 µM), for inactives: at the top dose activity, positive = more growth; 270,000 tested, 0.4% active; AID 2326; calls by dose curve; note: actives are rising curves; nearly all actives have a fitted effect of over 50% in size
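A cell-based growth assay was used: compounds that relieve NS1-induced slow growth of budding yeast raise OD600. Assay medium was yeast nitrogen base with ammonium sulphate and -URA supplement, pH 6.0, with 2% galactose.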
HCV inhibitor: inhibitors of hepatitis C virus infection | Potency, µM (top dose mostly 41.8 µM), for inactives: at the top dose activity change, negative = inhibition, actives largely listed as inhibitors | 340,000 tested, 3.4% active | AID 651820 | Huh7.5.1 HCVcc-Cre infection, luciferase reporter, 44 h; note: % is set by controls: 0 for no effect and ±100 for the full control effect
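Luciferase read-out (15 sec integration) after a 15 min room-temperature substrate step quantifies HCVcc-Cre infection. Cells, 1,000 per well, had compound added 4 h post-plating, then virus at ~0.5 moi, and were cultured 44 h.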
AMA1 RON2 block: disrupts binding of P. falciparum AMA1 to RON2; AlphaScreen AMA1-biotinylated RON2 peptide binding; Potency, µM (titrated, usually from 58.2 µM), inactives show top-dose activity change, negative = inhibition, most hits filed as inhibitors; 360,000 tested, 0.2% active;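 note: 0% = vehicle wells and -100% = peptide control; nearly all actives have a fitted effect of over 45% in size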
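AMA1 (3D7) with his tag at 25 nM final met compounds first, then biotinylated RON2 peptide at 25 nM; detection used donor plus acceptor beads, 10 µg/mL apiece, read by AlphaScreen after 30 min at room temperature.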
Pf growth 96h: P. falciparum growth inhibition at 96 hour, primary screen for plastid delayed-death inhibitors | P. falciparum luciferase reporter growth, 96 h | Potency, µM (doses to about 28.7 µM), inactives show at the top dose activity change, negative = inhibition, most hits filed as inhibitors | 320,000 tested, 6.9% active | AID 504834; note: % is set by controls: 0 for no effect and ±100 for the full control effect
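96 h incubation, 37 C, 5% CO2, of luciferase-reporter P. falciparum-infected RBCs (2% hematocrit, 0.05% parasitemia final) with test compounds; endpoint luminescence.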
Pf growth 48h: P. falciparum growth inhibition at 48 hours (one generation); AID 504832; 310,000 tested, 5.9% active; P. falciparum luciferase growth in erythrocytes, 48 h; Potency, µM (titrated, usually from 28.7 µM), for the others: at the highest dose activity change, negative = inhibition, actives largely listed as inhibitors; note: % is set by controls: 0 for no effect and ±100 for the full control effect
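Luminescence readout; reporter = integrated firefly luciferase in P. falciparum. RBC culture at 2% hematocrit, 0.1% parasitemia final, 37 C/5% CO2; decreased signal taken as growth inhibition.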
Active calls of the source: *; ? = inconclusive; / = no result shown; [ ] = dose if it differs, or a comment. An excerpt weighted towards active compounds, which were near 12% of everything screened. Unless noted, calls come from the whole dose curve; as a rule, active = well fitted curve in the direction sought with a large enough effect; inconclusive = small, poorly fitted or top-dose-only effect, or another doubt; inactive = no such curve, though single readings can be large; an effect the other way counts as inactive or inconclusive. Potency is the fitted concentration of half-maximal effect.

SMILES	SARS PLpro yeast	NS1 inh	HCV inhibitor	AMA1 RON2 block	Pf growth 96h	Pf growth 48h
CC1C(=O)N2CCCc3cc(S(=O)(=O)NCc4ccccc4Cl)cc1c32 (centres undefined)	-1%	9%	-24%	-11%	-13%	13µM*
CC(=O)Nc1cccc(CP(=O)(c2ccccc2)c2ccccc2)c1	1%	1%	28%	5%	-7%	-4%
COc1cccc(CNC(=O)CCl)c1	25%	0%	31%	1%	10µM*	?
COc1ccc(C(=O)C[n+]2ccc3c(c2)nnn3-c2ccccc2)cc1	1%	/	?	-4%	272%	?
O=C(CN1C(=O)NC(c2ccccc2)(c2ccccc2)C1=O)N1CCOCC1	-3%	/	0%	12%	-10%	0%
C#CCOCCOCCOCCNc1nc(N2CCN(C(=O)CCCCCCCCCCNC(=O)[C@@H](CCSC)n3cc(CCO)nn3)CC2)nc(N2CCN(C(=O)CCCCCCCCCCNC(=O)[C@H]([C@@H](C)CC)n3cc(CCCCN=C(N)N)nn3)CC2)n1	6%	/	?	?	0.41µM*	1.7µM*
Cc1cc(=O)oc2cc(OCCSCCN3CCCCC3)ccc12	1%	4%	-9%	19%	?	?
Cc1nnc(SC(C)C(=O)Nc2ccc(S(=O)(=O)N3CCCCCC3)cc2)s1 (centres undefined)	-4%	-12%	-13%	4%	/	12µM*
Cc1coc2c(C)c3oc(=O)c(CCC(=O)NCCCn4ccnc4)c(C)c3cc12	-14%	2%	?	-20%	?	10µM*
CC(=O)C1=C(C)Nc2ncnn2C1c1ccccc1OCc1ccccc1 (centres undefined)	4%	-5%	?	3%	28%	8.3µM*
CC(C)CC1NC(=O)N(CC(=O)Nc2ccc(-c3ccccc3)cc2)C1=O (centres undefined)	-1%	/	?	15%	-1%	-5%
CCN1CC=C(c2c[nH]c3ccccc23)CC1	?	0%	10µM*	12%	40%	1µM*
CSc1ncccc1C(=O)N1CCN(S(=O)(=O)c2cc(C)ccc2C)CC1	-3%	0%	9%	-3%	-17%	-10%
CN(C(=O)CSc1nc(O)cc(=O)n1C1CCCC1)c1ccccc1	1%	?	0%	-18%	1.7µM*	?
CC(C)(CO)NCC(=O)Nc1cc(C(F)(F)F)cc(NC(=O)CNC(C)(C)CO)c1Cl	-15%	-2%	15%	29%	-16%	-8%
COC(=O)c1ccccc1NC(=O)NCc1ccccc1	-1%	/	3%	-3%	-12%	?
COc1ccc(CN2CCCC(CO)(Cc3ccc(F)cc3)C2)cc1C (centres undefined)	-3%	-1%	-8%	0%	?	15µM*
O=C(COc1cccc(Cl)c1)Nc1nc(-c2ccc(S(=O)(=O)N3CCOCC3)cc2)cs1	11%	?	?	15%	9.3µM*	8.3µM*
O=c1cc(-c2ccc(O)cc2)oc2ccc3ccccc3c12	-8%	/	13µM*	-6%	-4%	-33%
Cc1ccc2c(c1)c(N=O)c(O)n2Cc1ccc(Cl)cc1	-5%	-57%	-6%	-30%	-34%	12µM*
CC(NC(=O)COc1ccc(Br)cc1)C1CCCO1 (centres undefined)	-2%	-8%	19%	12%	3%	-9%
O=C(NCCCC1CCCC1)C1CCC(=O)N(Cc2ccc(Cl)cc2)C1 (centres undefined)	-3%	-37%	?	-3%	1%	?
CC1CCC2(CC1)NC(=O)N(Cc1cccc(C(F)(F)F)c1)C2=O (centres undefined)	-4%	/	?	24%	0%	6%
CCN(CC)S(=O)(=O)c1ccc(NC(=O)CSc2nnc(-c3cccc(OC)c3)n2C)cc1	17%	1%	-20%	-1%	?	10µM*
Cc1cccc2sc(N(CCCN(C)C)C(=O)c3ccc(S(=O)(=O)N4CCc5ccccc5C4)cc3)nc12	-4%	6%	-9%	-6%	?	9.3µM*
SMILES	SARS PLpro yeast	NS1 inh	HCV inhibitor	AMA1 RON2 block	Pf growth 96h	Pf growth 48h
COc1cccc(-n2c(SCC(=O)Nc3cc(C)on3)nc3c([nH]c4ccccc43)c2=O)c1	-6%	?	?	-6%	?	?
Cc1[nH]n(C(N)=S)c(=O)c1N=Nc1cc(C(F)(F)F)ccc1Cl	0%	-3%	4%	104%	?	2%
O=c1c(-c2ccc(O)cc2O)coc2cc(O)cc(O)c12	0%	1%	-11%	-23%	1.2µM*	87%
NC1=NC[C@@H](CC2CCCCC2)N1CCc1cc(C(F)(F)F)cc(C(F)(F)F)c1	-1%	/	?	1%	/	/
FC(F)Oc1ccc(NC(=S)NCc2ccccc2)cc1Cl	-9%	-65%	13µM*	10%	/	18%
NC(=O)COC(=O)c1c2c(nc3ccccc13)CCCCC2	-4%	/	-30%	-5%	-13%	-20%
CC(C)N1C(=O)CSC1c1ccc(Br)cc1 (centres undefined)	1%	/	5%	6%	?	-12%
NC(=O)COC(=O)c1cc(=O)[nH]c2ccccc12	1%	-3%	10µM*	26%	10%	14%
O=C(O)c1ccc(Cl)c(S(=O)(=O)Nc2cccc(C(=O)Nc3cccc(C(F)(F)F)c3)c2)c1	0%	/	-16%	5%	10µM*	7%
CNC(=S)NNC(=O)c1c(C)nc2cc(C)ccn12	1%	5%	6%	113%	1%	1%
CC1=C(c2ccc(NN=C(C#N)C#N)cc2)NNC(=O)C1	/	/	/	/	-17%	1%
COc1cccc(CNC(=O)C2CCN(c3nnc(N4CCCC4=O)s3)CC2)c1	-2%	4%	4%	7%	?	5%
COC(=O)[C@@H]1C[C@@]2(O)[C@H](O)[C@H](O)[C@H](O)C[C@H]2N1Cc1cc(OC)cc(OC)c1	4%	4%	18%[8.37 µM]	20%	68%	38%
CCn1ncc(CNC(=O)CCSc2nc(-c3ccco3)cc(C(F)(F)F)n2)c1C	12%	5%	10µM*	-6%	60%	?
O=C(Cc1cccs1)NCCS(=O)(=O)N1CCN(c2ccccc2F)CC1	/	/	1%	25%	14%	-2%
OCCN1C2=NCCCN2c2ccccc21	-1%	2%	10%	5%	7.4µM*	0%
O=C1/C(=C/c2ccccc2)Nc2ccccc21	-22%	-116%	-22%	16%	3.7µM*	?
Cc1cccc(NC(=O)CN2CCN(C(=O)CN3C(=O)NC4(CC(C)CC(C)(C)C4)C3=O)CC2)c1C (centres undefined)	/	/	?	4%	/	/
